Source: PubChem BioAssay
Hsp70 activator = Hsp70 transcriptional activators, primary screen, cell-based, HeLa, Hsp70 promoter luciferase, luminescence, 10 µM; HeLa Hsp70 promoter luciferase reporter; scaled: vehicle 0, proteasome-inhibitor control 100%; activation, % at 10 µM; actives 0.04% (n = 200,000); AID 1203, 2008;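 active = activation above the mean across all tested compounds plus 3 SD, cutoff set per campaign, cut at about 5.5% in these data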;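 also: 100% = MG132 at 30 µM as the positive control and 0% = DMSO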
HSF1 activator = HSF-1 activators, primary screen, NIH3T3-HGL cells, MG132 stress, luminescence, single point; AID 504408, 2011; NIH3T3-HGL HSF-1 luciferase reporter, 8 h; 100% = twice DMSO control signal; activation, % at 9 µM; actives 1.7% (n = 300,000);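 active = mean replicate activation of at least 50% with a set share of replicates each reaching 50%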;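 also: 0% = median of the neutral control wells and 100% = twice that signal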
HSF1 inhib = HSF1 inhibitors in luciferase reporter cells, primary screen, cell-based, NIH3T3, luminescence | NIH3T3-HGL HSE-luciferase, MG132-induced, luminescence 8 h; active compounds read low | activity change, negative = inhibition, % at 7.5 µM (by protocol) | actives 0.77% (n = 300,000) | AID 2098, 2009;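 active = more than half of replicate wells show activity change below -50%, luminescence cut by over half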;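 also: luciferase reports HSF-1 transcriptional activity via heat shock element; 0% = median of DMSO wells and -100% = zero luminescence signal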
pCIP destab = p/CIP-EGFP fusion destabilizers, primary screen, fluorescence, F442A cells; Q05BA5; 16 h; decrease of EGFP signal, % at 10 µM; actives 0.01% (n = 290,000);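 active = EGFP signal decrease of at least 30% at 10 µM or well 3 SD below plate mean, unless failing retest; inactive = the rest, including hits failing retest or dose response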
Target sequence (Q05BA5 1-1403): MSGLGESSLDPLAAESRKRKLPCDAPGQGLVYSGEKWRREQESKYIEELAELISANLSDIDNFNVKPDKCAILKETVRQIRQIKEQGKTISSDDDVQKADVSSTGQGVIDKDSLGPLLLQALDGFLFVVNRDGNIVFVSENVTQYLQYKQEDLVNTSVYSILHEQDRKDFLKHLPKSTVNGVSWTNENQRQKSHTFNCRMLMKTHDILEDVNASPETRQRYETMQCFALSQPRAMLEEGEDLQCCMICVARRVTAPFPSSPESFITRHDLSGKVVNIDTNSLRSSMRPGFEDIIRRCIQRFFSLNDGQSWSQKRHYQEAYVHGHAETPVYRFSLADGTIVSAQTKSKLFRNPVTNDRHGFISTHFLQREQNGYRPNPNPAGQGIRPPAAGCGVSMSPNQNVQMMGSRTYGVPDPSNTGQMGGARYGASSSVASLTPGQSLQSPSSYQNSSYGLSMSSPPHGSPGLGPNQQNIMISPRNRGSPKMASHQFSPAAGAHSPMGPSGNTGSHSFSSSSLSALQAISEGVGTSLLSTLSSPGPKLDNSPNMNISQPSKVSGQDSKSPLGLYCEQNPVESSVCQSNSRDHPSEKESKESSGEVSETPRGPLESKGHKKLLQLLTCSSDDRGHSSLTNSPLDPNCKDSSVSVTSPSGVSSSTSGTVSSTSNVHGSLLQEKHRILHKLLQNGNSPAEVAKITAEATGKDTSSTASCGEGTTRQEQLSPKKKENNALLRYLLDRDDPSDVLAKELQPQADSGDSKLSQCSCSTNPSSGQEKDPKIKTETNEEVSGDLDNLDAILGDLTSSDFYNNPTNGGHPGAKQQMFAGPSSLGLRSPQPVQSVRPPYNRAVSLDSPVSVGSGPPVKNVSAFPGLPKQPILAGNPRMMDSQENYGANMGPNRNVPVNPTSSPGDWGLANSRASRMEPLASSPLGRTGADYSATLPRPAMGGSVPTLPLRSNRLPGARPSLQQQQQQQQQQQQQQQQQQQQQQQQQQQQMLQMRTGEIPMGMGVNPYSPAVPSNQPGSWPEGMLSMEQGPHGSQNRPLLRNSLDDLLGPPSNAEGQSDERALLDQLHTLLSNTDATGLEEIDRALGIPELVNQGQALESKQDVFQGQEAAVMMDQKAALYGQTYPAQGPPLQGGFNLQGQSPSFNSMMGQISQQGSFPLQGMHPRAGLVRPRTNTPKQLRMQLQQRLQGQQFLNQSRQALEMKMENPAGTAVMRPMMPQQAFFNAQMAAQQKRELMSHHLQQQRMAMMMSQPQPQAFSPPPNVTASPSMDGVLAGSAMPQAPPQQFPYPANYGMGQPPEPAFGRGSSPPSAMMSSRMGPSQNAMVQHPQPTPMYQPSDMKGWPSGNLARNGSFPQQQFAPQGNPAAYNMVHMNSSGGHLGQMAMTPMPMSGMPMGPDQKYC
NALP1 yeast inh = NALP1 inflammasome inhibitors in reconstituted yeast, colorimetric, S. cerevisiae, triplicate retest; S. cerevisiae NALP1/ASC/caspase-1 growth, X-gal OD620, 72 h; inhibition, % at 10 µM; actives 0.61% (n = 280,000); AID 2071, 2009; in the data active = inhibition mostly above about 24%, no sharp cut-off; inactive = mostly below about 32%
HSP90 inh = HSP90 inhibitors, primary screen, cell lysate, luminescence; Rabbit reticulocyte lysate, luciferase refolding luminescence, 3 h; actives 0.91% (n = 290,000); inhibition, % at 5.6 µM; Heat shock protein HSP 90 (rabbit reticulocyte lysate; luciferase refolding);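 active = inhibition above the screen-wide mean plus 3 SD, computed separately per campaign, cut at about 16% in these data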;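 also: 0% = DMSO wells and 100% = 60 µM geldanamycin wells; inhibitors lower the luminescence because luciferase stays unfolded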
Starred values were filed as active, the others as inactive; . = no result given. A selection: hits, their analogues and other compounds. The true share with any hit is near 3.8%.

SMILES	Hsp70 activator	HSF1 activator	HSF1 inhib	pCIP destab	NALP1 yeast inh	HSP90 inh
COCCCn1c(-c2ccc(OC)cc2)nc2c1c(=O)[nH]c(=O)n2Cc1ccccc1	.	15.0	0.4	-5.1	-0.8	4.1
COC(=O)CNc1cc(S(=O)(=O)N2CCCCC2)ccc1Oc1ccc(C(=O)OC)cc1	.	-5.7	-2.9	-13.0	30.8	-2.0
CCCCNC(=O)C(=O)Nc1cc2c3c(c1)CCC(=O)N3CCC2	.	1.1	-0.1	-6.6	22.3	-2.0
CCOC(=O)c1ccc(NC(=O)Cn2nc(C)c3ccccc3c2=O)cc1	.	8.6	-3.7	2.6	21.7	-6.9
Cc1ccc(S(=O)(=O)NCCc2ccccc2)cc1	0.1	2.1	7.1	-3.8	11.9	1.7
COc1cc(SC)ccc1C(=O)NC(C)C	-0.1	9.1	-6.3	-12.4	9.4	0.1
CCOC(=O)c1cc(C(=O)NN)c(=O)[nH]c1C	.	2.4	0.2	-7.0	.	4.6
O=C(Cc1ccsc1)NNC(=O)c1ccc(F)cc1	.	-26.8	-1.5	.	.	.
Cc1ccc(NC(=O)CCC(=O)NNC(=O)c2ccccc2[N+](=O)[O-])c(C)c1	0.0	-4.9	-8.3	2.8	2.9	0.5
CCOC(=O)c1sc(Nc2ccccc2Cl)nc1C	.	46.2	25.8	-7.4	.	-0.8
COC(=O)Nc1ccc2c(c1)N(C(=O)CCN(C)C)c1ccccc1CC2	.	33.6	5.1	-10.1	6.2	-1.6
Cn1ccnc1SCC(=O)c1ccc2ccccc2c1	0.3	212.6*	207.2	-4.8	16.0	-0.9
Cc1ccc2[nH]cc(CCNC(=O)c3ccco3)c2c1	.	-76.1	-68.4*	-7.7	14.4	-5.5
COc1ccc(CCNC(=O)c2ccc(OCC(=O)N3CCOCC3)c(OC)c2)cc1OC	.	22.9	-0.7	-5.4	29.9*	2.6
COc1ccc(-c2ccc(-c3nc4ccc(C)cn4c3NC3CCCCC3)cc2OC)cc1	.	-8.1	1.7	.	.	.
CCOc1cc(CNc2ccc3c(c2)OCCO3)cc(Br)c1OCC(N)=O	-0.3	-76.0	-73.5*	-11.0	24.1	-2.2
COc1cc2ccccc2cc1C(=O)Nc1ccccc1Cl	.	92.6*	65.7	5.6	17.0	-3.5
O=C(CNC(=O)C12CC3CC(CC(C3)C1)C2)NC1=NCCS1	0.0	-13.6	-11.8	-5.8	33.1	-0.5
CCCOC(=O)c1ccc(NC(=O)c2ccoc2C)cc1	0.0	56.2*	33.3	-6.0	30.3	-4.3
COc1ccc(C(=O)NCCOc2ccccc2Cl)c(OC)c1OC	.	53.9*	56.5	-3.0	37.3	-0.1
O=C(NC(=O)c1ccncc1)NC(c1ccccc1)c1ccccc1	-0.1	-5.2	-0.3	-32.2	5.6	-3.2
O=C(C1CC(=O)N(c2ccc3c(c2)OCCO3)C1)N1CCCC(C(F)(F)F)C1 (configuration not stated)	.	-3.5	-2.8	.	.	.
CC(C)[C@H](Nc1nc(-c2ccccc2)nc2c1oc1ccccc12)C(=O)O	-0.4	-65.1	-54.9*	5.5	-11.3	-2.0
Cc1ccc(CN2CC(C(=O)Nc3cc(C)ccn3)CC2=O)cc1 (configuration not stated)	.	-8.1	3.9	.	.	.
Cn1nc(C(C)(C)C)cc1C(=O)NN1CCOCC1	.	-7.1	-4.9	-3.7	4.0	-2.9
SMILES	Hsp70 activator	HSF1 activator	HSF1 inhib	pCIP destab	NALP1 yeast inh	HSP90 inh
CCOC(=O)Cn1c(=O)oc2cc(S(=O)(=O)N3CCN(C(=O)c4ccco4)CC3)ccc21	0.2	71.3*	30.0	-2.1	31.6	-0.4
c1ccc2sc(Sc3ncnc4sccc34)nc2c1	0.2	328.9*	235.4	5.4	45.6	-3.3
COc1ccccc1CNC(=O)N1CCN(c2ccccc2C)CC1	.	-77.6	-72.0*	-6.6	12.8	-0.2
Cc1ccc2sc(N(CCCN(C)C)C(=O)CCS(=O)(=O)c3ccccc3)nc2c1C	.	110.7*	75.0	-8.7	84.1*	0.9
O=C(Cn1ncc(Cl)c(Cl)c1=O)N1CCN(S(=O)(=O)c2ccc3ccccc3c2)CC1	1.0	76.5*	60.6	-16.0	43.1	-1.2
CCCc1cc(=O)oc2cc(C)cc(OCC(=O)NCCCn3ccnc3)c12	.	-80.7	-75.6*	-3.0	-7.6	-3.3
Cc1cccc(-n2ncc3c(N(C)C4CCCCC4)ncnc32)c1	.	-92.2	-91.3*	-6.4	11.5	.
COc1ccccc1CNC(=O)C1CCN(c2ncnc3c2nc2n3CCCCC2)CC1	.	-22.5	-5.5	-10.2	17.2	-1.4
NC(=O)c1ccccc1NC(=O)Nc1cccc(Cl)c1Cl	-0.3	76.8*	45.7	-18.4	15.1	0.2
CCOc1ccc(C)cc1S(=O)(=O)NC1CCCCC1	-0.1	61.1*	21.7	-3.0	-0.4	-2.1
COc1cccc(NC(=O)c2ccc3c(c2)N(C)CCS3)c1	.	92.4*	62.6	-9.6	10.6	-0.7
O=[N+]([O-])c1ccc(/C=N/Nc2ccnc3cc(Cl)ccc23)o1	.	49.2	32.3	-9.7	20.6	-4.0
CCC(Sc1ncnc2c1nnn2-c1ccc(F)cc1)C(=O)OC (configuration not stated)	0.3	102.8*	113.4	-1.1	7.9	-6.6
S=C1Cc2ccccc2N1	.	-78.5	-77.3*	-8.1	.	5.1
Cc1ccc(N/C=C/C(=O)c2ccc(C)cc2)cc1	0.1	3.7	2.7	-7.7	-2.7	4.0
C=CCN1C(=NC(=O)CC)SC2CS(=O)(=O)CC21 (configuration not stated)	-0.3	0.0	-4.1	3.2	15.1	-1.6
O=C(C1CCCN(S(=O)(=O)Cc2ccccc2)C1)N1CCc2ccccc21 (configuration not stated)	-0.3	-68.5	-57.8*	-2.6	7.9	0.7
CC(C)c1ccc(NC(=O)c2ccc(NC3=NC4CS(=O)(=O)CC4S3)cc2)cc1 (configuration not stated)	.	-9.3	-0.3	-3.2	-1.9	2.0
O=C(N/N=C/c1ccccc1)C(=O)N/N=C/c1ccccc1	.	1.8	4.5	1.2	-5.1	2.0
O=C(Nc1ccc(F)cc1)c1ccc(=O)[nH]n1	.	-74.3	-71.2*	-1.5	11.6	-1.9
CN(C(=S)NC(=O)/C=C/c1ccc(F)cc1)C1CCCCC1	-0.3	66.8*	32.2	1.9	19.8	0.1
COCCn1c(C)cc(C(=O)CSc2nnc3ccccn23)c1C	-0.4	-59.6	-51.2*	-3.0	-10.1	49.8*
O=S1(=O)C=C(Sc2nc3ccccc3s2)c2ccccc21	3.1	-86.8	-87.3*	-0.3	12.0	7.3
COc1ccc2c(c1)cc(C(=O)N[C@H](C(=O)N1CCC(C(=O)O)CC1)C(C)C)n2C	.	0.2	-7.7	-13.2	16.6	2.5
